# Screening results as filed in PubChem.
# Rows were chosen to be rich in hits. Some 5.7% of all compounds tested hit in one or more screens of this group.
# BAZ2B inh: BAZ2B (human) inhibition; Q9UIF8; AlphaScreen BAZ2B-H3K14Ac peptide displacement; Potency, µM (series often up to 114 µM), without a hit: at the highest dose activity change, negative = inhibition, actives largely listed as inhibitors; actives 4.4% (n = 360,000); AID 504333; further: potency means the concentration at half of the fitted maximal effect; on the % scale 0 is the no-effect control and ±100 the full control effect; nearly all actives have a fitted effect of over 60% in size
#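 Complex of BAZ2B and biotin-H3K14Ac (50 nM apiece) forms over 30 min at RT, then faces library compounds up to 110 uM for another 30 min; AlphaScreen beads added, 20 min dark incubation, luminescence read.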
# JMJD2A Tudor: blocks the human JMJD2A Tudor domain; AID 504339; AlphaScreen JMJD2A-Tudor / H3K4me3 peptide binding; O75164; actives 4.4% (n = 390,000); Potency, µM (top dose mostly 114 µM), without a hit: top-dose activity change, negative = inhibition, actives largely listed as inhibitors; further: potency means the concentration at half of the fitted maximal effect; on the % scale 0 is the no-effect control and ±100 the full control effect; nearly all actives have a fitted effect of over 50% in size
# JMJD2E inh: blocks human JMJD2E demethylase activity. JMJD2E catalytic domain, FDH-coupled NADH fluorescence (FDH is formaldehyde dehydrogenase). Potency, µM (series often up to 57.1 µM), without a hit: at the highest dose activity change, negative = inhibition, hits mostly inhibitors. actives 1.6% (n = 230,000); active means well fitted inhibition curve with a large enough effect, not every such curve was filed as active; inconclusive means small, poorly fitted or top-dose-only effect, or another doubt; inactive means no such curve, though single readings can be large or run the other way;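 further: potency means the concentration at half of the fitted maximal effect; 0% = wells with enzyme and -100% = buffer wells without enzyme; nearly all actives have a fitted effect of over 50% in size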
# HP1b chromo inh: HP1-beta chromodomain-methylated histone interaction inhibition; P83916; AlphaScreen HP1-beta / biotin-H3K9me3 peptide binding; Potency, µM (series often up to 114 µM), inactives show at the top dose activity change, negative = inhibition, usual class: inhibitors; actives 0.56% (n = 390,000); AID 540317; further: potency means the concentration at half of the fitted maximal effect; nearly all actives have a fitted effect of over 70% in size
#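 Compound inhibition of the preformed complex between 50 nM HP1-beta and 50 nM biotinylated H3K9me3 peptide was read by AlphaScreen. Buffer was PBS pH 7.4 with 0.01% Tween-20. Incubations ran 30 min at room temperature, with 10 ug/mL donor/acceptor beads.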
# PI5P4K alpha inh: PI5P4K alpha (human) kinase inhibition. PI5P4Kalpha enzyme, ADP-Glo luminescence, 60 min; hits give low values. actives 1.2% (n = 330,000). AID 652105. P48426. max response, %; active means max response of -50% or lower; inconclusive means between -30% and -50%; inactive means -30% or higher; further: value at the top dose of about 77 µM; on the % scale 0 is the no-effect control and ±100 the full control effect
#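 Human PI5P4Kalpha with substrate in 0.038 M HEPES pH 7.4, 0.28 mM EGTA, 0.1% CHAPS, 5% DMSO; reaction started with 5 microM ATP (final), 60 min at room temperature. ADP formed read by ADP-Glo luminescence.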
# L3MBTL1 inh: L3MBTL1 (human) inhibition | Q9Y468 | AlphaScreen L3MBTL1–H3K9me1 peptide binding | Potency, µM (titrated, usually from 57.1 µM), for inactives: at the highest dose activity, negative = inhibition, usual class: inhibitors | actives 0.66% (n = 230,000) | AID 485360; further: potency means the concentration at half of the fitted maximal effect; on the % scale 0 is the no-effect control and ±100 the full control effect; nearly all actives have a fitted effect of over 60% in size
#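 Displacement of a biotinylated histone H3(1-15) peptide monomethylated at Lys9 (75 nM) from L3MBTL1 (50 nM) was measured by AlphaScreen after a 30 min room-temperature compound incubation; cefsulodin titration served as intraplate control.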
# Starred values were filed as active, the others as inactive; ? = inconclusive; / = no result shown; [ ] = dose if it differs, or a comment. Unless noted, the call rests on the fitted dose curve; in most records, active means well fitted inhibition curve with a large enough effect; inconclusive means small, poorly fitted or top-dose-only effect; inactive means no such curve, though single readings can be large or run the other way.
SMILES,BAZ2B inh,JMJD2A Tudor,JMJD2E inh,HP1b chromo inh,PI5P4K alpha inh,L3MBTL1 inh
COc1ccc(/C=C(\C#N)C(=O)NCCc2ccccc2)cc1OCc1ccccc1,42%,-7%,11%,42%,-7,36%
CCn1c(CCNC(=O)c2ccc(Cl)cc2Cl)n[nH]c1=S,9%,7.1µM*,-3%,41%,/,4%
Cc1ccc(S(=O)(=O)c2cn(CC(=O)Nc3cccc(C)c3)c3cc4c(cc3c2=O)OCO4)cc1,0%,-8%,/,40%,/,/
CC(NCCc1ccc(S(N)(=O)=O)cc1)C(=O)NCCc1ccc(F)cc1 (stereo unspecified),50µM*,25µM*,/,?,0,/
COCC(=O)Nc1nc2n(n1)C(c1ccccc1)CC(c1ccc(OC)cc1)N2 (stereo unspecified),?,56µM*,?,32%,/,-11%
CN(C)c1ccc(C=c2c3cc([N+](=O)[O-])ccc3n3c2cc(-c2ccccc2)[n+]3C)cc1,/,11µM*,/,11µM*,-78*,/
O=C(/C=C/c1ccc(Cl)c([N+](=O)[O-])c1)Nc1ccc(N2CCCC2)cc1,-34%,-28%,-13%,2%,-10,-13%
CCOc1cc(C(=O)Nc2ccc(-c3nnc4n3CCCCC4)cc2)cc(OCC)c1OCC,-8%,-19%,/,13%,/,/
CCOc1ccccc1CNC(=O)C1CCN(C(=O)N2CCOc3ccc(Cl)cc32)CC1,?,?,/,3%,/,/
CCCN1C(=O)C(O)(CC(=O)c2ccc(OC)c(OC)c2)c2ccccc21 (stereo unspecified),30%,-12%,/,61%,/,/
Cc1cc(OCC(=O)Nc2sc3c(c2C#N)CC(C)(C)NC3(C)C)c(C(C)C)cc1Cl,-26%,-5%,/,28%,2,/
Cc1cc(N(CCO)CCO)ccc1N=Nc1cc(F)ccc1F,22µM*,22µM*,0%,?,21,?
CCN(Cc1nc(-c2cccc(C)c2)no1)S(=O)(=O)c1ccc(C)cc1,60%,53%,/,98%,/,/
COC(=O)CSc1ncnc2c1sc1nc(-c3ccco3)c3c(c12)CC(C)(C)OC3,50µM*,/,?,/,/,?
CC(C)Cn1c(SCc2nc3ccccc3c(=O)[nH]2)nc2ccccc2c1=O,89µM*,-8%,15%,17%,/,9%
CCOC(=O)N1CCC(NC(=O)C2CCCN(C(=O)N3CCOc4ccccc43)C2)CC1 (stereo unspecified),0%,-2%,-2%,12%,7,/
COc1c(N2CCN(C(=S)NCc3ccccc3)C(C)C2)c(F)cc2c(=O)c(C(=O)O)cn(C3CC3)c12 (stereo unspecified),79µM*,56µM*,?,-31%,-14,-29%
O=C(O)CSc1ncnc2sc3c(c12)CCC3,50µM*,-24%,?,36%,-68*,-6%
COc1ccccc1CCNc1ncnc2nc[nH]c12,/,3%,/,26%,/,/
CCOC(=O)C1(C)/C(=N/Nc2ccccc2)C(=O)C(=O)N1c1ccccc1 (stereo unspecified),?,32µM*,-4%,40µM*,-6,/
CCSc1nnc(N2C(=O)C(O)=C(C(=O)c3ccco3)C2c2cccc(OC)c2)s1 (stereo unspecified),?,89µM*,/,24%,?,/
Cc1ccc(C(=O)N2CCc3cc(CNC(=O)CSc4ccccc4)ccc32)cc1,-15%,-27%,/,-13%,/,/
COc1ccc(-c2csc(C(O)c3ccc(F)cc3)n2)cc1OC (stereo unspecified),/,/,/,/,-2,/
NC1=NC2(CCCC2)N=C(Nc2ccccc2)N1,1%,35µM*,-1%,-6%,-2,1%
O=C(/C=N/O)NCCCn1ccnc1,79µM*,-17%,1%,29%,2,0%
SMILES,BAZ2B inh,JMJD2A Tudor,JMJD2E inh,HP1b chromo inh,PI5P4K alpha inh,L3MBTL1 inh
O=C1/C(=C/c2ccco2)SC(=S)N1C1CCS(=O)(=O)C1 (stereo unspecified),50µM*,?,1%,-15%,?,?
COc1ccccc1NC(=O)c1cc(-c2ccc(C)o2)nc2ccccc12,-12%,-10%,/,4%,7,/
CC1CC(C)CN(C(=O)Cn2ncc3c([nH]c4ccccc43)c2=O)C1 (stereo unspecified),-6%[57.1 µM],25µM*,/,-5%,-8,/
COc1ccccc1C(=O)Nc1ccccc1SCc1cc(=O)c2ccccc2[nH]1,3%,-3%,/,33%[57 µM],/,/
CN(c1ccccc1)c1ccc(/C=N/N2CCOCC2)cc1,50µM*,45µM*,?,50µM*,1,-23%
COC(=O)CC1c2ccccc2C(Cc2ccc(OC)cc2)C(C)N1C(=O)OC (stereo unspecified),/,/,1%[11.4 µM],/,/,/
Cc1cccc(-n2c(O)c(C=Nc3cccc(O)c3)c3ccccc3c2=O)n1,-27%,-13%[11.4 µM],-6%,-19%,-20,-10%
Cc1ccc(-n2c(C)cc3c2CC(C)(C)CC3=O)cc1C,?,56µM*,-5%,-28%,1,/
O=C(CN1C(=O)c2ccccc2S1(=O)=O)NCc1cccs1,-3%,-11%,/,33%,-2,/
CCC(C)N1CCN(S(=O)(=O)c2ccc(NC(C)=O)cc2)CC1 (stereo unspecified),56µM*,22µM*,?,?,10,4%
O=C(Nc1ccc(F)cc1)c1ccc(Cn2nc(N3CCN(c4ccccc4)CC3)ccc2=O)o1,-39%,?,/,-11%,/,/
Cn1nc(C(C)(C)C)c([N+](=O)[O-])c1C(=O)NCCO,10%,50µM*,-5%,8%,-13,3%
CCCCOc1ccc(CNC(=O)c2ccc(NC(=O)N3CCCCc4ccccc43)cc2)cc1,-8%,-18%,/,16%,/,/
CC(C)Oc1ccc(C(=O)Nc2ncn[nH]2)cc1,50µM*,?,/,60%,-6,-5%
O=C(CNC(=O)c1ccncc1)N/N=C/c1cc(Br)ccc1O,6%,0%,-2%,37%,-7,12%
O=C(Cn1nc(-c2ccc(Cl)cc2)c2ccccc2c1=O)NCC1CCCO1 (stereo unspecified),10%,35µM*,-2%,?,-29,11%
NS(=O)(=O)c1ccc(CCNC(=O)CN2CCN(c3ccc(F)cc3)CC2)cc1,2%,-7%,4%,35%,-1,11%
Cc1cccc(N2CCN(CCCNc3ncnc4onc(-c5ccc(F)cc5)c34)CC2C)c1 (stereo unspecified),?,?,/,-17%,/,/
Cc1cccc(/C=N\NC(=O)c2csnn2)c1,?,79µM*,7%,11%,-23,-27%
Cc1ccc(N2C(=O)/C(=C\c3ccco3)SC2=S)cc1,56µM*,-32%,-3%,-15%,?,-13%
S=c1[nH]nc(-c2cccnc2)o1,?,20µM*,-9%,37%,/,5%
Cc1cc(=O)[nH]c(N/N=C/c2ccco2)n1,7%,-17%,-20%,44%,5,/
C=CCOc1ccc(C2C(C(=O)c3ccco3)=C(O)C(=O)N2c2nnc(C)s2)cc1 (stereo unspecified),79µM*,28µM*,1%,-9%,-15,-16%
